Only some compounds are listed: those with a hit (about 12% of all), similar ones and a draw of the others.
G9a inh-1 = G9a (human) methyltransferase inhibition; Q96KQ7; G9a H3K9 monomethylation, AlphaScreen, 2 h; Potency, µM (series often up to 102 µM), for inactives: top-dose activity, negative = inhibition, most hits filed as inhibitors; 8.8% of 350,000 active; AID 504332; also: potency is read from the fitted curve at half-maximal effect; % is scaled to controls: 0 for no effect and ±100 for the full control effect; nearly all actives have a fitted effect of over 75% in size
Target sequence (Q96KQ7 913-1193 limits assumed): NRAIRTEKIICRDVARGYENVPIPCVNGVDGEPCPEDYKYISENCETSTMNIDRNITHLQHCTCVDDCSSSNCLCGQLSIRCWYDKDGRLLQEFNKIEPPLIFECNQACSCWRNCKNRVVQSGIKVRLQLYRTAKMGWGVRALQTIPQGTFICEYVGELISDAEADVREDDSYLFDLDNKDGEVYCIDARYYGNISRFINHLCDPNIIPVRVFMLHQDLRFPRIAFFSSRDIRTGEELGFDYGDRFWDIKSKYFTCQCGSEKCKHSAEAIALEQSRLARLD
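Chemiluminescent proximity detection of H3K9 monomethylation, read after 10 min bead incubation in the dark. Reaction: 20 nM G9a, 500 nM biotin-H3K9 peptide, 20 uM SAM cofactor, 2 h, room temperature, following 15 min enzyme-compound preincubation.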
Sfp PPTase inh = blocks B. subtilis Sfp PPTase activity; Q9F4F7; Biochemical Sfp PPTase activity, qHTS; Potency, µM, inactives show largest response in the series, negative = inhibition, most hits filed as inhibitors; 3.5% of 310,000 active; AID 1490;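 also: the enzyme is Sfp with the accession as filed and its product quenches rhodamine fluorescence; potency is read from the fitted curve at half-maximal effect; 0% = enzyme reaction without inhibitor and -100% = no enzyme wells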
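After 15 min at room temperature with compound, 15 nM Sfp received 5 uM rhodamine-CoA plus 12.5 uM BHQ-2-ybbR (50 mM Hepes pH 7.6, 10 mM MgCl2). Rate came from the fluorescence difference over 30 min, ex 525/em 598 nm.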
JMJD2A Tudor inh = inhibitors of human JMJD2A Tudor domain | 4.4% of 390,000 active | AID 504339 | AlphaScreen JMJD2A-Tudor / H3K4me3 peptide binding | Potency, µM (titrated, usually from 114 µM), without a hit: top-dose activity change, negative = inhibition, hits mostly inhibitors | O75164; also: potency is read from the fitted curve at half-maximal effect; % is scaled to controls: 0 for no effect and ±100 for the full control effect; nearly all actives have a fitted effect of over 50% in size
HP1b binding inh = HP1-beta chromodomain-methylated histone interaction inhibition; P83916; AlphaScreen HP1-beta / biotin-H3K9me3 peptide binding; Potency, µM (titrated, usually from 114 µM), for inactives: at the highest dose activity change, negative = inhibition, actives largely listed as inhibitors; 0.56% of 390,000 active; also: potency is read from the fitted curve at half-maximal effect; nearly all actives have a fitted effect of over 70% in size
Target sequence (P83916 whole entry, looked up): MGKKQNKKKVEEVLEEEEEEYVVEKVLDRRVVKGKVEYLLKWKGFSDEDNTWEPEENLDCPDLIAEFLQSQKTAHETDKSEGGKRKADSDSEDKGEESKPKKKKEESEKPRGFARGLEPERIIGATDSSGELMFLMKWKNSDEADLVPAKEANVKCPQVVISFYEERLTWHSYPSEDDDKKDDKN
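HP1-beta protein (50 nM final) preincubated 30 min at room temperature with biotinylated H3(1-18)K9me3 peptide (50 nM) in PBS pH 7.4, 0.01% Tween-20, then compound added for 30 min. AlphaScreen streptavidin donor/nickel chelate acceptor beads (10 ug/mL final), 30 min dark, luminescence read.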
BAZ2B inh = BAZ2B (human) inhibition. 4.4% of 360,000 active. Q9UIF8. AlphaScreen BAZ2B-H3K14Ac peptide displacement. AID 504333. Potency, µM (doses to about 114 µM), without a hit: top-dose activity change, negative = inhibition, most hits filed as inhibitors; also: potency is read from the fitted curve at half-maximal effect; % is scaled to controls: 0 for no effect and ±100 for the full control effect; nearly all actives have a fitted effect of over 60% in size
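In this displacement format the biotinylated H3(5-23) peptide acetylated at Lys14 serves as ligand at 50 nM, with BAZ2B at 50 nM in PBS pH 7.4 containing 0.01% Tween-20. Donor and acceptor beads are 10 ug/mL final.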
PLK1 PBD inh = blocks phosphopeptide binding to human PLK1 polo-box domain. 2.8% of 360,000 active. Potency, µM, for inactives: max response, negative = inhibition, actives largely listed as inhibitors. Plk1 PBD binding of FITC phosphopeptide, fluorescence polarization; also: potency is read from the fitted curve at half-maximal effect; series mostly up to about 57 µM; % is scaled to controls: 0 for no effect and ±100 for the full control effect; nearly all actives have a fitted effect of over 65% in size
G9a inh-2 = inhibits human G9a histone lysine methyltransferase, hit confirmation | shares compounds with JMJD2A Tudor inh | 89% of 370 active | G9a H3K9 monomethylation, AlphaScreen, 2 h | Potency, µM, usual class: inhibitors; also: potency is read from the fitted curve at half-maximal effect; nearly all actives have a fitted effect of over 65% in size
RGS4 inh = inhibits human RGS4, hit validation; shares compounds with JMJD2A Tudor inh; RGS4 GAP activity, Transcreener GDP fluorescence polarization; Potency, µM, actives largely listed as inhibitors; 80% of 25 active; AID 602388
Target sequence (P49798 whole entry, looked up): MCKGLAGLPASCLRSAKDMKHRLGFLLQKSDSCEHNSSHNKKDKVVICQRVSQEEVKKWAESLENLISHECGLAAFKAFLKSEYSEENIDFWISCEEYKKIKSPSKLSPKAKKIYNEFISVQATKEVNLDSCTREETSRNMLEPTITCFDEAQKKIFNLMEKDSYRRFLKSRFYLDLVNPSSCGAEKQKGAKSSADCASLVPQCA
* = called active by the depositor; ? = inconclusive; . = not tested or not shown; [ ] = dose if it differs, or a comment. Calls follow the shape of the dose curve; as a rule, active = well fitted curve in the direction sought with a large enough effect; inconclusive = small, poorly fitted or top-dose-only effect, or another doubt; inactive = no such curve, though single readings can be large; an effect the other way counts as inactive or inconclusive.

SMILES	G9a inh-1	Sfp PPTase inh	JMJD2A Tudor inh	HP1b binding inh	BAZ2B inh	PLK1 PBD inh	G9a inh-2	others
Cc1ccc(CNC(=O)CSc2ncccn2)cc1	?	12.3%	-7.3%	15.9%	-4.8%	-1.1%	22.4*
COC(=O)CSc1ccnc2cc(Cl)ccc12	5.3%	11.9%	-0.3%	10.9%	31.0%	8.5%	.
O=S(=O)(c1ccc(Br)cc1)N1CCCN(Cc2cccc(F)c2)CC1	?	5.8%	10.9%	44.2%	12.7%	0.0%	.
Cc1nn(-c2ccccn2)c2c1C(=O)C(Br)CC2 (stereo unspecified)	1.26µM*	3.98µM*	12.6µM*	?	.	2.99µM*	0.252*
CCOc1ccc2c(c1)c(N=Nc1cccc(C(=O)O)c1)c(O)n2C	?	-3.7%	?	-20.9%	?	-10.7%	.
Cc1ccsc1CN(C)CC(=O)NCC(=O)Nc1ccc(F)c(F)c1F	.	.	2.6%	44.8%	.	4.0%	.
COc1ccccc1OCCNC(=O)c1ccc(C)o1	-4.7%	.	-6.1%	18.5%	7.4%	1.6%	.
COc1ccc(CNC(=O)c2cc3oc4ccccc4c3n2C)cc1OC	-9.3%[59 µM]	.	?	25.3%	-3.3%	.	.
COc1ccc(OC)c(NC(=O)c2c(NCc3ccc(C)o3)sc3c2CCCCC3)c1	1.58µM*	.	35.5µM*	?	-36.7%	.	5.13*
Nc1ncnc2c1c(I)cn2C1OC(CO)C(O)C1O (stereo unspecified)	-20.6%[59 µM]	-5.3%	.	.	.	.	.
c1ccc(CCc2nc3ccccc3[nH]2)cc1	4.8%	19.3%	-8.3%	40.4%	0.6%	-9.9%	.
CCOc1cc(C(=O)Nc2cccc(OCC(=O)N3CCOCC3)c2)cc(OCC)c1OCC	13.1%	1.7%	-8.6%	14.3%	10.9%	-12.7%	.
COc1ccccc1CNC(=O)[C@H](C)NC(=O)C1CCN(C(=O)[C@@H](N)C(C)C)CC1	.	6.0%	-6.8%	56.5%	0.1%	5.6%	.
CC(C(=O)N1CCCCC1)N(C)CC(=O)Nc1cccc(F)c1 (stereo unspecified)	?	.	25.1µM*	-21.7%	15.8µM*	0.2%	44.7*
CCOc1ccc(CNc2ccc3c(c2)ncn3C)cc1	?	-17.4%	?	-17.8%	?	-11.7%	1.78*
CCC(O)c1nc2ccccc2n1CCOc1cc(C)cc(C)c1 (stereo unspecified)	?	.	-30.8%	15.2%	-4.7%	.	.
COc1ccc(N2CCC(CNC(=O)Nc3ccc(Cl)cc3)C2)cc1 (stereo unspecified)	0.708µM*	-0.8%	?	?	-33.9%	-3.7%	0.502*
Cc1onc(-c2ccccc2)c1C(=O)Nc1nnc(COc2ccc(Cl)cc2)s1	?	7.08µM*	?	?	-34.6%	1.34µM*	0.796*
COc1cccc(OC)c1OCCCCc1c(C)n[nH]c1C	?	-9.3%	-12.3%	8.9%	-33.7%	-8.2%	.
Cc1nc(Nc2ccc(C(=O)O)cc2)sc1-c1ccccc1	-38.8%	14.6%	?	9.6%	-34.3%	-24.0%	.
COCCn1nnnc1C(c1ccc(O)c(OC)c1)N1CCc2ccccc2C1 (stereo unspecified)	?	14.1µM*	?	?	?	-18.1%	0.71*
CCCCc1c(C)nc2nc(SCc3ccc(Cl)cc3)[nH]n2c1=O	?	-0.1%	-8.4%	39.5%	6.0%	-27.7%	.
CCNCCC(CCC(C)C)c1ccc2c(c1)OCO2 (stereo unspecified)	1.58µM*	?	?	-6.5%	79.4µM*	9.5%	11.2*
COc1cccc(-c2cncnc2NCc2cccnc2)c1	-6.0%[0.501 µM]	?	.	.	.	.	.	RGS4 inh=29.9*
CCn1cnc2cc(NCc3ccc(C)cc3)ccc21	1.58µM*	-9.1%	?	-10.4%	?	-0.1%	4.47*
SMILES	G9a inh-1	Sfp PPTase inh	JMJD2A Tudor inh	HP1b binding inh	BAZ2B inh	PLK1 PBD inh	G9a inh-2	others
CCN(CC(=O)Nc1ccc(NC(C)=O)cc1)Cc1c(O)ccc2cc(Br)ccc12	1.78µM*	-16.9%	50.1µM*	70.8µM*	50.1µM*	9.47µM*	0.448*
Cn1c(=O)c2cc(S(=O)(=O)NC(Cc3ccccc3)C(=O)NCC3CCCO3)ccc2n(C)c1=O (stereo unspecified)	2.8%	16.0%	6.5%	29.9%	-3.0%	0.6%	.
CCn1cnc2cc(NCc3nc4ccccc4n3C)ccc21	2.51µM*	2.2%	-34.8%	-3.8%	?	-8.5%	?
O=c1cc(-c2ccccc2)oc2cc(OCc3ccccc3)cc(O)c12	-5.6%[59 µM]	0.9%	-17.3%[11.4 µM]	20.5%	-25.5%	-4.5%	.
O=C(COC(=O)c1cc[n+]([O-])cc1)Nc1ccc(F)c([N+](=O)[O-])c1	18.1%[59 µM]	-6.7%	-10.4%	18.0%	-8.1%	0.9%	.
Cc1ccc(NC(=O)CN(C)Cc2c(O)ccc3ccccc23)cc1	1.41µM*	-17.4%	79.4µM*	-12.3%	-32.6%	3.77µM*	0.632*
COc1ccccc1NC(=O)c1c(NCc2ccc(C)o2)sc2c1CCCCC2	1.26µM*	.	44.7µM*	?	?	.	3.63*
COc1ccc(N2CCC(CNC(=O)Nc3cccc(OC)c3)C2)cc1 (stereo unspecified)	?	-0.6%	39.8µM*	15.8µM*	31.6µM*	-8.6%	1.59*
Cc1ccc(NC2CCCN(C(=O)c3cn4cc(Cl)ccc4n3)C2)cc1C (stereo unspecified)	?	-0.1%	0.8%	24.2%	?	-6.3%	31.6*
COc1ccc(OC)c(NC(=O)CSc2ccc(-c3cccs3)nn2)c1	2.82µM*	.	?	-14.6%	-18.9%	.	10.2*
CCOC(=O)C1CCCN(C(=O)c2cc(-c3ccco3)nc3ccccc23)C1 (stereo unspecified)	.	.	14.1µM*	39.8µM*	.	?	.	RGS4 inh=26.7*
O=C(Cc1ccc(Cl)cc1)Nc1cccc(S(=O)(=O)N2CCCCC2)c1	4.0%[59 µM]	.	5.5%	35.6%	-6.9%	11.0%	.
CCCCN(CCCC)S(=O)(=O)c1ccc(NC(=O)c2ccc([N+](=O)[O-])cc2Cl)cc1	-12.7%[59 µM]	13.7%	-21.5%	-3.1%	?	-17.2%	.
O=C(NCc1ccccn1)c1c(-c2ccccc2)sc2ccccc12	.	.	-27.1%	25.6%	.	-13.5%	.
c1ccc(Oc2cccc(OCCn3cncn3)c2)cc1	1.78µM*	-5.8%	25.1µM*	-54.7%	39.8µM*	-7.9%	28.3*
CCn1c(SCC(=O)N2CCCC2)nnc1-c1ccc(N)cc1	1.12µM*	-9.8%	11.6%[11.4 µM]	-7.4%	0.2%	-26.7%	1.59*
CCN1CCOC(=O)C1CC(=O)Nc1cc(Cl)ccc1C (stereo unspecified)	0.708µM*	.	-14.6%	16.3%	-21.8%	.	6.31*

Screens as filed in PubChem.
